Reference: the supplement of paper PMC10849652
Of roughly 7,900 targets only a part is listed; those with a hit were picked by preference. About 0.6% of all pairs of compound and target were hits. A number with no mark means an inactive call.

What was measured:
Experiment in all cases: log2 fold change, soluble protein after heating vs DMSO (PISA); higher = thermal stabilisation; K562 cells, 10 uM, 30 min; active = over 0.2 and 3.5 SD of the protein, either way, in both replicates (recomputed)
[1] = compound: C1=CC=C(C=C1)[C@H](COC2=CC3=C(C=C2)NC(=O)N3)NC(=O)C4=CC=CN(C4=O)CC5=CC(=C(C=C5)F)F
Summary of the method: (§1)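 Values are thermal stability changes relative to control samples and are taken from duplicates. They are stated as log2 fold changes. Before quantification by TMTpro 16plex LC-MS/MS with equalised channel sums, K562 cells at 2×10^6 cells/mL were treated with 10 μM compound for 30 min, heated in aliquots for 3 min across 48°C-58°C, pooled, extracted in PBS with 0.5% NP-40 at 4°C, and centrifuged at 21,000xg for 90 min to give the soluble supernatant.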

[2] = compound: CC1=C(SC2=C1C(=N[C@H](C3=NN=C(N32)C)CC(=O)N)C4=CC=C(C=C4)Cl)C
Summary of the method: as §1

[3] = compound: CC1=C2C(=CC=C1)N=C(N(C2=O)C3=CC=CC=C3C)CN4C=NC5=C(N=CN=C54)N
Summary of the method: as §1

[4] = compound: Cc1sc2c(c1C)C(c1ccc(Cl)cc1)=N[C@@H](CC(=O)OC(C)(C)C)c1nnc(C)n1-2
Summary of the method: as §1

[5] = compound: c1ccc([C@@H]2C[C@H]2NC2CCNCC2)cc1
Summary of the method: as §1

Chain of UniProt O95140 (O95140 whole entry, looked up): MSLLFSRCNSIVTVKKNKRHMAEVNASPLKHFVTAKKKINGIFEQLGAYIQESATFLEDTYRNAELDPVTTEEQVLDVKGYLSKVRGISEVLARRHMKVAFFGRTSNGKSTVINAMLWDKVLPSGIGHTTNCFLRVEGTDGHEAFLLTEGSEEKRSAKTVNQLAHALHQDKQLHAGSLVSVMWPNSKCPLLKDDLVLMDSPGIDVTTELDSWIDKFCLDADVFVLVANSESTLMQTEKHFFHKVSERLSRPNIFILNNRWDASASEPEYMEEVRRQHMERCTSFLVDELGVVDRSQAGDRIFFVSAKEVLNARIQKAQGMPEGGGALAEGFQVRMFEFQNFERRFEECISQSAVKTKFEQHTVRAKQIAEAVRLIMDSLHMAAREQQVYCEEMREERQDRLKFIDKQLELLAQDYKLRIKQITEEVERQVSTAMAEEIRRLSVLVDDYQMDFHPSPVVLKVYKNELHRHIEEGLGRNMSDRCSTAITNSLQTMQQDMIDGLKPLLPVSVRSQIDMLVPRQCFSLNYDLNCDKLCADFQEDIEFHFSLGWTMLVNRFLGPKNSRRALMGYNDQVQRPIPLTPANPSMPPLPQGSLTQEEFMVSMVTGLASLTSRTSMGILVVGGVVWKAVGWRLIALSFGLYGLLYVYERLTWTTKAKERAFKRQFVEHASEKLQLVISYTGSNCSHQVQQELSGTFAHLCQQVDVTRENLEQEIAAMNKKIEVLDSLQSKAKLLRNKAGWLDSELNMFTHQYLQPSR
Chain of UniProt Q71SY5 (Q71SY5 whole entry, looked up): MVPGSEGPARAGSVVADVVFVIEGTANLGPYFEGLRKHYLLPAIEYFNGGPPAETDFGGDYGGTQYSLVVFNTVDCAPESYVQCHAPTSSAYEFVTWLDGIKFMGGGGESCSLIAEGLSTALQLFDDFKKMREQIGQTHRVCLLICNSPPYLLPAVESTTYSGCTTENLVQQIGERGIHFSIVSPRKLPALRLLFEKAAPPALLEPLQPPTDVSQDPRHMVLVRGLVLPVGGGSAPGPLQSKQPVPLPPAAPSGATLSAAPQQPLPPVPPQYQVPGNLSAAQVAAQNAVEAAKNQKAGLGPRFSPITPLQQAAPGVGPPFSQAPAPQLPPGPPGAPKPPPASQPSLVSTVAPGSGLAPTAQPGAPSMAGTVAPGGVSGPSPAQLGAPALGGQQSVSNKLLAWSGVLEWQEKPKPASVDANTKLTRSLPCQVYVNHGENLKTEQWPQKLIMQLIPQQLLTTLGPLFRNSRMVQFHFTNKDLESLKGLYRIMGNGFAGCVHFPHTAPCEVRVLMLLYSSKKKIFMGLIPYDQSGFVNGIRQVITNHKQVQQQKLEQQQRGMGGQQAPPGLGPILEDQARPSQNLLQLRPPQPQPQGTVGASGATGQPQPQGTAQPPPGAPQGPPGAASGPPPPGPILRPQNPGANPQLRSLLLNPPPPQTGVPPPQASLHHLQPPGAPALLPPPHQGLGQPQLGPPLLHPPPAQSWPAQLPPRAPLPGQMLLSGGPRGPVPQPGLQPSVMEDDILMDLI
Chain of UniProt O94822 (O94822 whole entry, looked up): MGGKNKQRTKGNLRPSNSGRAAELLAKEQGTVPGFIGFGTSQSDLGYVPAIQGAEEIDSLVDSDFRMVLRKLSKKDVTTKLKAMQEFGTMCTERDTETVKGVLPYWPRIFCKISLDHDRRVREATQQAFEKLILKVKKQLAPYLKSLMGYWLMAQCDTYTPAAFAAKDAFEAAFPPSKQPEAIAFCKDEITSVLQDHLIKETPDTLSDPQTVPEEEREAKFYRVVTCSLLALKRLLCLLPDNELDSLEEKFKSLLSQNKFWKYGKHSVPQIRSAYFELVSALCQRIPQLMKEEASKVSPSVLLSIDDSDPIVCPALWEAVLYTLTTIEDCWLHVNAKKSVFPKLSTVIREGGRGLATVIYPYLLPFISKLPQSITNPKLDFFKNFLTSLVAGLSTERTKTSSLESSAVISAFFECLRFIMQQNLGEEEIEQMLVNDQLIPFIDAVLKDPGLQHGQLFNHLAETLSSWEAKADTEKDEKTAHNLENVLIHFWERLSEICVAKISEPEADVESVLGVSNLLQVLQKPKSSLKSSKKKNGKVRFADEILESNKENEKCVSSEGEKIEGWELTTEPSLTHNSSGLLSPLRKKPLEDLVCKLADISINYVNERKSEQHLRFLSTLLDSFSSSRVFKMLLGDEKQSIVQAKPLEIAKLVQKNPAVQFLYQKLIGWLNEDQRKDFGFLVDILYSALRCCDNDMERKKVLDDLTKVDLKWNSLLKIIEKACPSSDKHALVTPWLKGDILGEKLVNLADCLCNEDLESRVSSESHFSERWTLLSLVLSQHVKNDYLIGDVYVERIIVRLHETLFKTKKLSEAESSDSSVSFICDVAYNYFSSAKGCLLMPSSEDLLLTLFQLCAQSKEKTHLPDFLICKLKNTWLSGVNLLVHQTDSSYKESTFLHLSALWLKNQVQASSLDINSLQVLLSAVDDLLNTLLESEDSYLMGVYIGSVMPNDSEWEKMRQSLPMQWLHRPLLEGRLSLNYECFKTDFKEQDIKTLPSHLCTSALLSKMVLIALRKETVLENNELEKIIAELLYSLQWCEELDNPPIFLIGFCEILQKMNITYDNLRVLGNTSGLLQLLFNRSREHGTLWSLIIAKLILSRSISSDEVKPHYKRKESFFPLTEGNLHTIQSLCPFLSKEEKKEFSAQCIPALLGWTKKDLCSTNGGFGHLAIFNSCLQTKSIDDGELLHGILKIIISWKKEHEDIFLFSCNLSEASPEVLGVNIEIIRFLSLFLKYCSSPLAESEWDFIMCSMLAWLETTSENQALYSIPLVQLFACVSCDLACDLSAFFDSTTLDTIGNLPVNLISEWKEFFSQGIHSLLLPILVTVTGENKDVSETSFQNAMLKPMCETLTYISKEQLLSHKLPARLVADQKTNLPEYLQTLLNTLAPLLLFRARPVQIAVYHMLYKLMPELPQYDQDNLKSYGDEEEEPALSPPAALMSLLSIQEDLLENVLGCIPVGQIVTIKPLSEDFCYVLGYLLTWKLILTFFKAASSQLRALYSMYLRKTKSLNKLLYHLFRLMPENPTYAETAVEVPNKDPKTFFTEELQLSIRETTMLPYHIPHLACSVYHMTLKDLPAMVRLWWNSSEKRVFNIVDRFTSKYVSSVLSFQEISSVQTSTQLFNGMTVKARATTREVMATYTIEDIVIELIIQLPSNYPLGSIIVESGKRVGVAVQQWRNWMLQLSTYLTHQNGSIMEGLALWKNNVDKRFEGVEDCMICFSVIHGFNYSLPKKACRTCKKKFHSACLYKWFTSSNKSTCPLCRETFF
Chain of UniProt Q9Y4K4 (Q9Y4K4 whole entry, looked up): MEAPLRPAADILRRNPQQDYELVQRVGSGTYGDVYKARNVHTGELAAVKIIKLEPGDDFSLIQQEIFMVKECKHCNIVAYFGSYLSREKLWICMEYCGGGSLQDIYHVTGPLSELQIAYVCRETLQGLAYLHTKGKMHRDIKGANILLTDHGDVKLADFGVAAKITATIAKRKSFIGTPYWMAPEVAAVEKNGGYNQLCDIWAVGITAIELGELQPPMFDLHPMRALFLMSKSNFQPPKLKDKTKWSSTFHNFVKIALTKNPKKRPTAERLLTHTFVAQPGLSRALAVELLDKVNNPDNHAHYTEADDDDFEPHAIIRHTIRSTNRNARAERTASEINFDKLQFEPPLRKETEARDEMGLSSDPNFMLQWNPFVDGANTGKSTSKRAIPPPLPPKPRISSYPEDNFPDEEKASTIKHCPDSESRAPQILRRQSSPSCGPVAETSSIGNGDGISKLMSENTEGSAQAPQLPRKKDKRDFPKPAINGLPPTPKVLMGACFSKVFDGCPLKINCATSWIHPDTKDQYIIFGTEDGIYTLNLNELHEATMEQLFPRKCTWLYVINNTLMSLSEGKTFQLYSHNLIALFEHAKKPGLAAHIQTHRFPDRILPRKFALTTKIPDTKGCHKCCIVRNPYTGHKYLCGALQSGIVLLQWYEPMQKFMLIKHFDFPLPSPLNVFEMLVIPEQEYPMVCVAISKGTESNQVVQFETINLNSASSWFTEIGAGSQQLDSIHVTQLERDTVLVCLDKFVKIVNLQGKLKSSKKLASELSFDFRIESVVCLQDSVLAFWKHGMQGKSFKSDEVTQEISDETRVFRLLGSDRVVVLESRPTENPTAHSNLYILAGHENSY
Chain of UniProt Q96GX5 (Q96GX5 whole entry, looked up): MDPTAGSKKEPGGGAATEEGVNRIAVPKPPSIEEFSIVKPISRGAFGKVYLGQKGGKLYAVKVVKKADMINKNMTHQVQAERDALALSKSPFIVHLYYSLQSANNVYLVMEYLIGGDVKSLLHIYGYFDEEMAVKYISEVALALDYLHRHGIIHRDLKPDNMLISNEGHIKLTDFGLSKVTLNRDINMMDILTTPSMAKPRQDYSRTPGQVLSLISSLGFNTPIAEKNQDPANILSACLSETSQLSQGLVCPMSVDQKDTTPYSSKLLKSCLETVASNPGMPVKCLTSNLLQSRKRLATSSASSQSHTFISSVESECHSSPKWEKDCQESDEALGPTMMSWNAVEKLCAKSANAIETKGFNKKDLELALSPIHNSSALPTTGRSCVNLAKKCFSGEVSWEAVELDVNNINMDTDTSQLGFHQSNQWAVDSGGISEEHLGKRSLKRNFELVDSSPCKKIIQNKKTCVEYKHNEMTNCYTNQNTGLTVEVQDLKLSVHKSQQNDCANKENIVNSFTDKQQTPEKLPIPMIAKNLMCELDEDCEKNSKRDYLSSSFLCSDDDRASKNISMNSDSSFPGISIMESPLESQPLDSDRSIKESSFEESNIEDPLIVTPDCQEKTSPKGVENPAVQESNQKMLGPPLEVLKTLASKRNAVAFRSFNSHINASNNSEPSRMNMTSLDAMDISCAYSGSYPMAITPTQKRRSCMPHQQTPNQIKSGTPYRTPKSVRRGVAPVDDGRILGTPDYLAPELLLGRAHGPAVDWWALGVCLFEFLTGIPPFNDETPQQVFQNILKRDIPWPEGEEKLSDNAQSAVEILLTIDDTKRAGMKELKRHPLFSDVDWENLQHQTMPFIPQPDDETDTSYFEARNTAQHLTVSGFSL

Target | log2 fold change [1] | log2 fold change [2] | log2 fold change [3] | log2 fold change [4] | log2 fold change [5]
MDN1 (UniProt Q9NU22) | -0.08 | 0.041 | 0.059 | -0.054 | -0.049
KPNA4 (UniProt O00629) | -0.017 | 0.004 | 0.035 | 0.004 | 0.009
ITM2C (UniProt Q9NQX7) | -0.077 | 0.007 | 0.122 | – | -0.121
KMT2C isoform 3 (UniProt Q8NEZ4) | 0.032 | 0.04 | 0.017 | -0.076 | -0.001
ILK (UniProt Q13418) | -0.081 | 0.017 | 0.132 | 0.053 | -0.087
IMMP1L (UniProt Q96LU5) | 0.054 | 0.045 | 0.101 | -0.021 | 0.024
MAP4K5 (UniProt Q9Y4K4) | 0.055 | -0.039 | 0.107 | 0.05 | 0.062
KLHDC4 (UniProt Q8TBB5) | 0.048 | -0.074 | -0.165 | 0.084 | -0.047
MCUR1 (UniProt Q96AQ8) | -0.02 | 0.018 | 0.007 | -0.008 | -0.023
KDM1A isoform 2 (UniProt O60341) | -0.05 | 0 | 0.087 | -0.019 | 1.73 (active)
MED7 (UniProt O43513) | -0.049 | 0.029 | 0.017 | 0.016 | 0.076
MED25 isoform 3 (UniProt Q71SY5) | -0.12 | 0.06 | -0.14 | -0.128 | -0.257
KLHL18 (UniProt O94889) | 0.014 | 0.101 | 0.135 | 0.017 | -0.021
LTN1 isoform 3 (UniProt O94822) | -0.058 | 0.015 | 0.08 | -0.003 | -0.005
ME2 (UniProt P23368) | 0.046 | 0.073 | 0.078 | -0.086 | 0.09
KLC2 (UniProt Q9H0B6) | -0.046 | 0.085 | 0.118 | 0.032 | 0
MAD2L1 (UniProt Q13257) | -0.045 | 0.077 | 0.067 | -0.021 | -0.019
MAPK9 (UniProt P45984) | 0.015 | 0.015 | 0.039 | -0.042 | 0.004
MASTL (UniProt Q96GX5) | 0.047 | 0.081 | 0.009 | – | -0.02
KIF3A (UniProt Q9Y496) | 0.027 | 0.039 | 0.054 | 0.049 | 0.002
MED22 (UniProt Q15528) | 0.013 | 0.065 | 0.013 | 0.195 | 0
MFN2 (UniProt O95140) | 0.01 | 0.038 | 0.013 | -0.026 | 0.001
LPIN3 isoform 2 (UniProt Q9BQK8) | -0.047 | 0.066 | 0.075 | -0.138 | -0.044
MGST3 (UniProt O14880) | 0.046 | 0.032 | 0.005 | 0.006 | 0.054
IMMT isoform 2 (UniProt Q16891) | 0.021 | 0.029 | 0.035 | 0.091 | 0.033
